Compound activity from PubChem BioAssay.
TDP1 cell noCPT – qHTS for Inhibitors of human tyrosyl-DNA phosphodiesterase 1 (TDP1): qHTS in cells in absence of CPT; DT40 Tdp1-/- hTDP1 cells, no CPT, ATP luminescence, 48 h; Potency, µM (highest dose often 46.2 µM), for the others: top-dose activity change, negative = growth inhibition, most hits filed as inhibitors; 420,000 compounds, 15% hits; AID 686978, 2013; note: potency is the fitted concentration of half-maximal effect; nearly all actives have a fitted effect of over 55% in size
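Camptothecin absent (DMSO only). Human TDP1-complemented DT40 knockout cells, 400 cells/well, 37 °C for minimum 48 hr; ATP measured via CellTiter-Glo, 30 min dark incubation, luminescence.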
HT1080-NT tox – qHTS for induction of synthetic lethality in tumor cells producing 2HG: qHTS for the HT-1080-NT fibrosarcoma cell line; 360,000 compounds, 1.6% hits; Potency, µM (doses to about 46.1 µM), for the others: top-dose activity, negative = less viability, usual class: cytotoxic; HT-1080-NT fibrosarcoma viability, CellTiter-Glo ATP luminescence, 48 h;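 note: NT is the 2HG producing partner of a matched IDH1 knockdown line; potency is the fitted concentration of half-maximal effect; 0% = DMSO-treated cells and -100% = media-only wells without cells; nearly all actives have a fitted effect of over 55% in size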
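Viability of the 2HG-overproducing fibrosarcoma line after 48 hours of compound exposure at 37 degrees C was determined by luminescence with CellTiter-Glo, and concentration-effect curves were then fitted and categorized.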
HT1080 IDH1KD tx – qHTS for induction of synthetic lethality in tumor cells producing 2HG: qHTS for the HT-1080-IDH1KD cell line | 360,000 compounds, 2% hits | Potency, µM (highest dose often 46.1 µM), without a hit: at the highest dose activity, negative = toxicity, hits mostly cytotoxic | HT-1080 IDH1 knockdown viability, ATP luminescence, 48 h;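 note: potency is the fitted concentration of half-maximal effect; 0% = DMSO wells and -100% = cell-free medium wells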
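Using the IDH1-knockdown HT-1080 line run in the same batch and compound series as the NT line, viability after 48 h at 37 °C was determined by CellTiter-Glo luminescence and expressed as % activity.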
IL-1B inflam inh – qHTS for Inhibitors of Inflammasome Signaling: IL-1-beta AlphaLISA Primary Screen; THP-1 LPS/ATP IL-1B secretion, AlphaLISA, 16 h; active compounds read low; activity change, % at 57.5 µM; 360,000 compounds, 4.7% hits; AID 743279, 2014; in the data active = activity change below about -50%; inconclusive = mostly about -30% to -49%
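Secreted IL-1B measured by AlphaLISA bead assay after 16 h compound exposure of THP-1 cells; compounds (final up to 57.5 uM) added 1 h before LPS (250 ng/mL) and ATP (1.25 mM) stimulation; lower signal means less secretion.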
DT40 TDP1 CPT – qHTS for Inhibitors of human tyrosyl-DNA phosphodiesterase 1 (TDP1): qHTS in cells in presence of CPT; chicken DT40 Tdp1-/-;hTDP1 cells + 20 nM CPT, ATP luminescence, 48 h; Potency, µM (highest dose often 46.2 µM), inactives show at the top dose activity change, negative = growth inhibition, most hits filed as inhibitors; 420,000 compounds, 12% hits; AID 686979, 2013; note: potency is the fitted concentration of half-maximal effect; nearly all actives have a fitted effect of over 55% in size
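Chicken DT40 Tdp1-/- cells stably complemented with human TDP1 were seeded at 400 cells/well in medium containing 20 nM camptothecin, exposed to pin-transferred compounds, and grown at 37 °C for at least 48 hr. Viability was read as ATP luminescence.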
Active calls of the source: *; ? = inconclusive; · = no result shown; [ ] = dose if it differs, or a comment. Hits are enriched below; roughly 19% of the tested compounds scored in any of these assays. Unless noted, calls come from the whole dose curve; as a rule, active = well fitted curve in the direction sought with a large enough effect; inconclusive = small, poorly fitted or top-dose-only effect, or another doubt; inactive = no such curve, though single readings can be large; an effect the other way counts as inactive or inconclusive. Unless noted, % is set by controls: 0 for no effect and ±100 for the full control effect.

SMILES	TDP1 cell noCPT	HT1080-NT tox	HT1080 IDH1KD tx	IL-1B inflam inh	DT40 TDP1 CPT
CC(Sc1nnc(-c2cccnc2)o1)C(=O)NC1CCCC1 (configuration not stated)	-4%	2%	9%	-3	-10%
O=C(Cc1cccs1)N(Cc1cccs1)C1(C(=O)NC2CCCCC2)CCCCC1	16µM*	4%	0%	-52*	26µM*
Cc1cc(Br)cn2c(Cc3ccsc3)c(-c3cccc(Cl)c3)nc12	?	16%	16%	7	-19%
CC(C)[C@H](NC(=O)c1ccccc1F)C(=O)NNC(=O)c1cccs1	-8%	0%	6%	2	-6%
COc1ccc(S(=O)(=O)Nc2cccc(-c3ccc(N4CCCCCC4)nn3)c2)cc1	?	·	·	·	16µM*
c1coc(-c2nc3c([nH]2)CCc2nonc2-3)c1	-2%	17%	23%	-7	2%
O=c1c(C=NCCCO)c(-c2ccccc2)[nH]n1-c1nc2ccccc2s1	?	-3%	7%	-6	13µM*
O=C(NC1CCCC1)C1c2ccccc2OCC(=O)N1Cc1cccnc1 (configuration not stated)	-4%	-2%	3%	-3	3%
Cc1cc(C)c(CN2CCN(CCCn3ccc(NC(=O)OCc4ccccc4)nc3=O)CC2)c(C)c1	18µM*	-2%	-6%	-55*	18µM*
CC(=O)Nc1ccc(OC[C@@H](O)CNC(C)C)cc1	-7%	·	·	·	21%
CN(C(=O)COC(=O)c1ccc2c(=O)n3c(nc2c1)CCC3)C1CCS(=O)(=O)C1 (configuration not stated)	-2%	-8%	-10%	-70*	8%
CCC(C)N(C(=O)COC(=O)COc1c(C)cc(C)cc1C)C1CCS(=O)(=O)C1 (configuration not stated)	17%	4%	4%	15	12%
O=C(NC1CCCCC1)c1cc(-c2cccs2)on1	-3%	5%	4%	-9	37%
CCc1nn(C(C)C(=O)N2CCN(c3ccc(OC)cc3)CC2)c(=O)c2cc3occc3n12 (configuration not stated)	7.3µM*	-26%	?	22	4.6µM*
COc1ccc(C2Nc3cc(OC)ccc3-n3cccc32)cc1 (configuration not stated)	23µM*	-16%	-22%	?	23µM*
Cc1ccc2nc3c(c(Nc4ccc5c(c4)OCCO5)c2c1)CCC3	18µM*	?	?	-92*	16µM*
CCc1cccc2c(N=O)c(O)[nH]c12	-17%	0%	-18%	-64*	-2%
CCSc1nnc(CNC(=O)c2ccccc2F)n1-c1ccccc1OC	1%	13%	2%	5	13%
NC(C(=O)O)C1ON=C(Cl)C1O (configuration not stated)	5.8µM*	21µM*	?	56	5.8µM*
Cc1oc(-c2ccccc2)nc1CNC(=O)Nc1ccccc1	?	·	·	·	-28%
Cc1oc(-c2ccccc2Cl)nc1CS(=O)(=O)CC(=O)N1CCOCC1	-14%	-5%	-8%	13	10%
O=C(CCN1C(=O)c2ccccc2Sc2ncccc21)Nc1ccc(F)cc1F	-25%	·	·	·	-4%
CCCc1c(-c2ccc(Cl)cc2)ncn1Cc1cccc(-c2ccccc2)c1	3.3µM*	?	?	3	5.2µM*
CCOC(=O)/C(C#N)=C/c1c(N2CCCCCC2)nc2ccccn2c1=O	21µM*	0%	-2%	4	?
COc1ccc(-c2ccc(C(=O)NCc3ccccc3)c3occc23)c(C)c1	?	?	?	?	23µM*
SMILES	TDP1 cell noCPT	HT1080-NT tox	HT1080 IDH1KD tx	IL-1B inflam inh	DT40 TDP1 CPT
Cc1cc(C)c(S(=O)(=O)NCCc2cc3ccc(C)c(C)c3[nH]c2=O)c(C)c1	18µM*	7%	20%	-3	?
CCCCc1c(-c2ccccc2OC)ncn1CCc1cccc(OC)c1	18µM*	18µM*	16µM*	-69*	15µM*
O=C(c1ccc(Br)c(S(=O)(=O)N2CCOCC2)c1)N1CCN(C/C=C/c2ccccc2)CC1	?	-17%	-16%	-4	?
COC(=O)c1sc(N)nc1CCNC(=O)OC(C)(C)C	-10%	18%	18%	25	9%
CC(C)COc1cccc(C(=O)N(C)CC(=O)Nc2cccc3ccccc23)c1	18µM*	-5%	-5%	-19	18µM*
COc1ccccc1NC(=O)c1sc2nc(C)c(C(=O)Nc3ccc(C)cc3C)c(-c3ccc(Br)cc3)c2c1N	-20%	·	·	·	1%
CCN(CC)C(=O)Cn1cc(SCC(=O)NC)c2ccccc21	1%	19%	?	-5	5%
CSc1ccc(OC2(C)CCN(Cc3ccc(C(C)C)cc3)C2)cc1 (configuration not stated)	18µM*	-27%	-19%	28	?
COc1ccc(NC(=S)N(CCO)Cc2cc3c(C)cc(C)cc3[nH]c2=O)cc1	?	-16%	-2%	-21	?
COc1ccc(S(=O)(=O)N2CCN(C(=O)c3ccco3)CC2)cc1C(C)(C)C	?	-11%	-4%	-4	?
COc1ccc(-c2sc3cc4c(cc3c2-c2ccc(OCCN3CCCCC3)cc2)OCO4)cc1	21µM*	-3%	1%	6	16µM*
Fc1ccccc1-c1nc(NC2CCCC2)c2ccccc2n1	-24%	?	-25%	-53*	-21%
COc1ccc(CNS(=O)(=O)c2ccc3c(c2)NC(=O)CS3)cc1	-1%	11%	14%	33	-21%
Cc1ccccc1CS(=O)(=O)CCC(=O)NCCCN1CCN(c2ccccc2F)CC1	?	-9%	-11%	-5	?
CSCCC(NS(=O)(=O)c1cccc(C(F)(F)F)c1)C(=O)N(C)Cc1ccc2c(c1)OCCO2 (configuration not stated)	?	0%	-1%	-1	?
CCOC(=O)c1cc(S(=O)(=O)N2CCc3ccccc32)cn1C	2.3µM*	0%	0%	9	?
COc1ccc(C(=O)CSc2nc(C)cc(=O)[nH]2)cc1	-15%	-3%	-4%	27	-13%
C#CCNC(=O)C1=C[C@@H](c2ccc(C(F)(F)F)cc2)C[C@@H](OCCCCO)O1	?	17%	13%	-12	?
CN(C(=O)COC(=O)c1ccc(C(C)(C)C)cc1)C1CCS(=O)(=O)C1 (configuration not stated)	-3%	4%	2%	2	-1%
O=S(=O)(c1ccccc1)N1CCC(Oc2ccc(-n3cnnn3)cc2)CC1	?	-12%	-7%	-5	?
O=C(NCCCN1CCN(c2ccccc2)CC1)c1ccc2nc(Cc3ccccc3)oc2c1	8.2µM*	·	·	·	12µM*
